Measured values from PubChem BioAssay.
Results with a measured potency or affinity are listed apart. Calls of active or inactive are those of the source. Cut-off not given; nearly all actives show IC50 up to about 0.91 µM.

Biological target: Calcium-dependent protein kinase 4 (Plasmodium falciparum (isolate 3D7)) (UniProt Q8IBS5)
Assay: PfCDPK4 kinase inhibitors, biochemical, TCAMS library (AID 1159588)
Conditions: recombinant PfCDPK4, Kinase-Glo ATP depletion luminescence

Calcium-dependent protein kinase 4 (Plasmodium falciparum (isolate 3D7)), sequence (Q8IBS5 whole entry, looked up): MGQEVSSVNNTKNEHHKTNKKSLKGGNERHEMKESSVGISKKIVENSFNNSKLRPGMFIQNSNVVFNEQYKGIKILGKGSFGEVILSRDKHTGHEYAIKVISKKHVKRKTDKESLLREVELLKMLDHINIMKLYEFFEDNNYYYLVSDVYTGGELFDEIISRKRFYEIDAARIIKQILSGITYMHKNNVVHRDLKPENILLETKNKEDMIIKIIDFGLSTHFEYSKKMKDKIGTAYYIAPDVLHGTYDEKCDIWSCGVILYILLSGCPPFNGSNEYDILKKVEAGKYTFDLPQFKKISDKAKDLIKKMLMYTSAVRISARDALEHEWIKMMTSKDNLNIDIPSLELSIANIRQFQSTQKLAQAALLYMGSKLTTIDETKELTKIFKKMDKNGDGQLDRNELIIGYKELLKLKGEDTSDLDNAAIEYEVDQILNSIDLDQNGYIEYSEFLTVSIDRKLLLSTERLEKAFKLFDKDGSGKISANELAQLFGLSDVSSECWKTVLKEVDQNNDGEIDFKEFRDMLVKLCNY

outcome, inactive:
CNc1ccc(CNCc2cccc(-c3ccc(-c4nc5c(C)cccc5[nH]4)cc3)c2)cc1
COc1ccc(C2C(C(=O)Nc3cc(C)ccc3OC)c3ccccc3C(=O)N2C)cc1 (stereo not given)
N#Cc1ccccc1Sc1ccccc1C(=O)Nc1ccc2ccccc2n1
COc1ccc2nccc([C@@H](O)CN3CCC(NC(=O)c4ccc(Cl)c([N+](=O)[O-])c4)CC3)c2c1
O=C(Nc1cccc(-c2cccc(-c3nc4ccc(C(F)(F)F)cc4[nH]3)c2)c1)c1ccncc1
O=C(Nc1ccccc1)c1nn(CCCN2CCC(N3CCCC3)CC2)cc1-c1ccc(Cl)c(Cl)c1
CC(=O)NC(c1cccs1)c1cc(Cl)c2cccnc2c1O (stereo not given)
COc1cc(NC(=O)N2CCc3ccc(OCCN4CCCCC4)cc32)cc(C(F)(F)F)c1
Cc1cc(N[C@@H](Cc2ccccc2)C(=O)NCCOc2ccccc2)nc(NCCOc2ccccc2)n1
Cc1nc(-c2ccc(-c3ccc(NC(=O)c4coc5ccc(N6C[C@@H](C)N(C)[C@@H](C)C6)cc45)cc3)c(C)c2)no1
N#Cc1ccc2c(c1)CCN(CCC1CCC(NC(=O)/C=C/c3cc(Br)cs3)CC1)CC2 (stereo not given)
CN1CCN(c2ccnc3ccc(NC(=O)Nc4ccccc4Br)cc23)CC1
Cc1nc2ccc3ccc(CNc4ccc5c(c4)CN([C@H](CCC(=O)O)C(=O)O)C5=O)cc3c2c(=O)[nH]1
CCCC(=O)NC(c1ccc(C(C)C)cc1)c1ccc2cccnc2c1O (stereo not given)
COc1ccc2nccc([C@@H](O)CN3CCC(NCCOc4cccc(F)c4F)CC3)c2c1
Cc1cc(N[C@@H](CC(C)C)C(=O)NCc2cccc(F)c2)nc(NCCc2ccc(F)cc2)n1
COCCn1c(-c2nc(-c3ccc(F)cc3)cnc2N)nc2ccccc21
C=CCc1cc(Br)ccc1OCCCON1C(N)=NC(N)=NC1(C)C
O=C(Nc1ccnc2ccccc12)NC1CCN(Cc2ccccc2)CC1
O=C(/C=C/c1ccc(Cl)c(Cl)c1)NC1CCC(CN2CCC(c3coc4ccccc34)CC2)CC1 (stereo not given)
Oc1cccc(Nc2nc(NCc3ccco3)c3ccccc3n2)c1
CN(C)C(=NCCCCCCN=C(/N=C(/N)Nc1ccc(Cl)cc1)N(C)C)/N=C(/N)Nc1ccc(Cl)cc1
CC1CCC2(CC1)N=C(N)N=C(N)N2OCc1ccc(Br)c2ccccc12 (stereo not given)
O=S(=O)(NCCN1CCCC1)c1cccc(-c2cccc(CNCc3ccc(F)cc3)c2)c1
COc1ccc2nccc([C@@H](O)CN3CCC(NC(=O)/C=C/c4ccc(Cl)c(C(F)(F)F)c4)CC3)c2c1
Clc1ccc2c(N3CCCNCC3)ccnc2c1
c1ccc(Cn2nnnc2-c2cccc(Nc3ccnc4cc(-c5nccs5)ccc34)c2)cc1
CC(C)Oc1cc2c(cc1NS(=O)(=O)c1ccc(-c3cccs3)cc1)CCN(C)CC2
Cc1cc([N+](=O)[O-])ccc1N1CCN(CCCCNC(=O)c2ccc(NC(=O)c3ccc(Cl)cc3)cc2)CC1
CC1CCC(NCc2c(O)ccc3ccccc23)CC1 (stereo not given)
CCNc1cc(C(=O)N[C@@H](Cc2cc(F)cc(F)c2)[C@H](O)CNCc2cccc(C(F)(F)F)c2)cc(N2CCCCS2(=O)=O)c1
CCc1ccc(NC(=O)c2cccc(CN3CCCN(CC4CCCCC4)CC3)c2)cc1
CC1(C)N=C(NC(=O)Nc2ccc([N+](=O)[O-])cc2)N=C(N)N1OCc1cccc2ccccc12
O=C(Nc1ccc(Cl)cc1)NC1CCN(CCCCCNC(=O)[C@@H]2C[C@H]2c2ccc(Cl)c(Cl)c2)CC1
O=C(NC1CCCCCC1)C1CCCN(C(=O)c2ccc(O)c(-c3ccc(Cl)c(Cl)c3)c2)C1 (stereo not given)
O=C(Nc1ccc2c(c1)CCC2)c1nc(N2CCN(c3ccncc3)CC2)ccc1Cl
CCNc1cc(C(=O)N[C@@H](Cc2ccccc2)[C@H](O)CNC2(Cc3cccc(Cl)c3)CCC2)cc(N2CCCCS2(=O)=O)c1
COc1ccc(-c2ccc(CNC3Cc4ccccc4C3)cc2)cc1S(=O)(=O)NCCN1CCCC1
N#Cc1ccc2c(c1)CCN(CCC1CCC(Nc3ncnc4ccccc34)CC1)C2 (stereo not given)
Cc1[nH]c(C)c(-c2ccc(-c3ccc(Cl)cc3)nc2)c(=O)c1Cl
